Results on 40 molecules are retold here after PubChem BioAssay AID492948 (National Center for Advancing Translational Sciences (NCATS), 2010).

Molecules are shown by their SMILES. Results filed as inconclusive are left out. The source made the active and inactive calls. Calls come from the whole dose curve; as a rule, active = well fitted activation curve with a large enough effect; inconclusive = small, poorly fitted or top-dose-only effect; inactive = no such curve, though single readings can be large or run the other way.
Potency is the fitted concentration of half-maximal effect.

A short description of this experiment: qHTS Assay for Agonists of the Relaxin Receptor RXFP1: V1B Hit Validation.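 For activation: cAMP accumulation with PDE4 inhibitor Ro 20-1724 present during compound exposure.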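 Note: counter-screen in HEK293 cells expressing V1B rather than RXFP1 for selectivity; nearly all actives have a fitted effect of over 65% in size.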 The note with it: HEK293 V1B cells, cAMP TR-FRET, 30 min; series mostly up to 115 µM. The source says:
NIH Chemical Genomics Center [NCGC]
NIH Molecular Libraries Probe Production Centers Network [MLPCN]
Assay Submitter (PI): Alexander Agoulnik
The relaxin hormone is involved in the variety of biological functions in normal tissues and diseases. The role of relaxin is well-established in female reproduction and parturition, mammary gland and endometrial development, maintenance of myometrial quiescence during pregnancy. Relaxin signaling through its G protein-coupled receptor (GPCR) RXFP1 results in ECM remodeling through regulation of collagen deposition, cell invasiveness, proliferation and overall tissue homeostasis. […] Recombinant human relaxin (rhRlx) is currently being tested in clinical trials as a protective agent in congestive heart failure, in treating severe preeclampsia, and as an anti-fibrotic agent in systemic sclerosis.
Upon relaxin binding RXFP1 activation leads to the activation of adenylate cyclase (AC) via Gs. cAMP will activate PKA, which phosphorylates many signaling proteins. Thus, detection of cAMP increase is an easy and reliable indication of relaxin receptor activation. To screen for agonists of the relaxin receptor, a HEK293T cell line stably transfected with RXFP1 was used. RXFP1 activation was assayed by changes in cAMP levels as detected with a time-resolved fluorescence energy transfer (TR-FRET) cAMP detection kit.
This assay measures activation of a cell expressing […], another GPCR targeted by relaxin, to determine the selectivity of compounds for RXFP1.
NCGC Assay Protocol Summary:
This is a cell-based assay for cAMP second messenger response to screen for agonists of the RXFP2 receptor. The assay was conducted in the presence of a PDE4 inhibitor (Ro 20174). The cells were lysed and the cAMP levels were measured with a TR-FRET cAMP kit. Presence of cAMP in the cell lysate disrupts binding between the cryptate-labeled anti-cAMP and d2-labeled cAMP pair, leading to a decrease in the TR-FRET signal. Data were normalized to the controls for basal activity (buffer only) and 100% activity (29 nM porcine relaxin). The EC50 values were determined from concentration-response data modeled with the standard Hill equation
1536-well assay protocol for the HEK293 V1B cAMP assay:
(1) Add 3 ul HEK293 RXFP2 cell culture. 2000 cells/well in DMEM/F12, 10% FBS, 1x Pen/Strep (dispensed offline with MultiDrop Combi).
(3) Add 23 nl compounds in DMSO solution. Final concentration was 0.5 - 58 uM.
(4) Incubate 30 min at 37C, 5% CO2.
(5) Add 1 ul cAMP-d2 in lysis buffer (HTRF cAMP HiRange kit, CisBio).
(6) Add 1 ul anti-cAMP antibody-cryptate in lysis buffer (HTRF cAMP HiRange kit, CisBio).
(7) Incubate 30 min at room temperature.
(6) Detect the assay plate in a ViewLux plate reader (PerkinElmer) with Ex=320 nm, Em1=615 nm and Em2=665 nm.
Keywords: relaxin, RXFP1, RXFP2, G-protein coupled receptor, cAMP, agonist, high throughput screening, MLSMR, MLSCN, NIH Roadmap, qHTS and NCGC
As to `COC(=O)c1sc(N2C(=O)C(O)=C(C(=O)c3ccc(C)o3)C2c2ccc(F)cc2)nc1C` (stereo not given), the Potency was 2.75 µM (active).

For the molecule `O=C(Nc1ccccc1C(=O)NCCN1CCOCC1)c1ccco1`, the Potency entry is “inactive”. Take `CC(=O)Nc1ccc(NC(=O)CSc2ccc3nnc(-c4cccnc4)n3n2)cc1`: the Potency is 13.8 µM (active). For the molecule `COc1ccc(C(=O)Nc2ccc(S(=O)(=O)Nc3onc(C)c3C)cc2)c(OC)c1`, the Potency is 14.9 µM (active).

As to `O=c1oc2cc(O)c(Cl)cc2c2ccccc12`, the Potency is 6.9 µM (active). In the case of `CCS(=O)(=O)c1nc(S(=O)(=O)c2ccc(Cl)cc2)c(N2CCN(CCO)CC2)s1` it was 34.6 µM (active); in that of `CCN(CC)S(=O)(=O)c1ccc(N2CCOCC2)c(NC(=O)c2cc([N+](=O)[O-])ccc2Cl)c1`, “inactive”; in that of `O=C(Nc1ccccc1C(=O)Nc1ccccc1C(=O)NCc1ccco1)c1ccco1`, “inactive”.

`C=CCOc1c(Cl)cc(CNc2ccc(N(C)C)cc2)cc1OC`: the Potency result was “inactive”. With `Brc1ccc(-c2nn3c(-c4ccco4)nnc3s2)o1`, the Potency was 13.8 µM (active).

In the case of `CCC(=O)Nc1ccc(NC(=O)CSc2nc3c(c(=O)n(C)c(=O)n3C)n2CC)cc1`, the Potency was 38.9 µM (active).

Turning to `Cc1cc(NC(=O)c2ccccc2F)nc2c1c(=O)oc1ccccc12`, the Potency was 21.8 µM (active). In the case of `O=[N+]([O-])c1cc2c(c(CSc3nnc4ccccn34)c1)OCOC2`, the Potency is 12.3 µM (active). For `CCOC(=O)c1sc(NC(=O)CCc2ccc(OC)cc2)nc1C` the value was 15.4 µM (active); for `COc1ccc(CN2C(=O)c3cccnc3C2=O)cc1S(=O)(=O)NC1CCCCC1C` (stereo not given), 38.9 µM (active).

Take `CC(=O)Nc1ccc(S(=O)(=O)NCc2cc(=O)n(C)c(=O)n2C)cc1`: the Potency is 30.9 µM (active).

Consider `Nc1cc2ccncc2c2ccccc12`, for which the Potency entry was “inactive”. In the case of `O=C(Nc1ccccc1C(=O)N1CCCCC1)c1ccco1` it was “inactive”; in that of `CCOc1ccc2cc(C#N)c(SCC(=O)NC(C)CC)nc2c1` (stereo not given), 5.48 µM (active); in that of `O=C(COc1ncnc2scc(-c3ccccc3)c12)NCCN1C(=O)CSC1=O`, 19.4 µM (active). In the case of `O=C(Nc1ccccc1C(=O)Nc1ccc(F)cc1)c1ccco1` it was “inactive”; in that of `O=C(O)c1ccc(N=C2NC(=O)C(CO)(CO)S2)cc1`, “inactive”.

Consider `O=C(Nc1ccccc1C(=O)N1CCN(c2ccccc2)CC1)c1ccco1`, for which the Potency entry was “inactive”. `CCC(Sc1ccc2nnc(-c3cccnc3)n2n1)C(=O)O` (stereo not given): the Potency is 17.3 µM (active). For `Cc1noc(NS(=O)(=O)c2ccc(N3Cc4ccccc4C3=O)cc2)c1C` the value was 11.9 µM (active); for `CCc1ccc(-c2nc3ccc(Br)cc3c(C(=O)O)c2C)s1`, 3.46 µM (active); for `O=C(Oc1ccccc1)Oc1ccc2c(c1)oc(=O)c1ccccc12`, 21.8 µM (active).

Consider `CCOc1ccc(NC(=O)CSc2ccc3nnc(-c4cccnc4)n3n2)cc1`, for which the Potency is 38.9 µM (active). Consider `O=C(NC1CCCCCC1)c1cc2c(=O)n3ccccc3nc2s1`, for which the Potency was 38.9 µM (active). Regarding `COc1cccc(CNC(=O)c2ccc(CS(=O)Cc3ccc(C)cc3)o2)c1` (stereo not given), the Potency result was “inactive”. For `CN(C)S(=O)(=O)c1cccc(COc2ncnc3c(Cl)cc(Cl)cc23)c1` the value was 27.5 µM (active). On to `Cc1ccc(CN(C)C(=O)c2ccc3c(c2)NC(=O)CS3)o1`, for which the Potency result is “inactive”.

As for `O=C(Nc1cc(S(=O)(=O)N2CCOCC2)ccc1N1CCOCC1)c1cn2ccccc2n1`, the Potency was 30.9 µM (active). For `CCN(CC)c1ccc(S(=O)(=O)N2CCOCC2)cc1NC(=O)CSc1nncn1C` the value was 12.3 µM (active).

Regarding `NCCNC(=O)Cc1ccc(NC(=O)Cc2ccc(Nc3ncnc4c3ncn4[C@@H]3O[C@H](CO)[C@@H](O)[C@H]3O)cc2)cc1`, the Potency was 2.75 µM (active).

In the case of `COc1ccc(Nc2ncc(C#N)c(N)n2)c(OC)c1`, the Potency entry is “inactive”.

Consider `Cc1cc(C)n2nc(C(=O)Nc3ccc4c(c3)OCCO4)nc2n1`, for which the Potency was 6.15 µM (active). In the case of `CC(C)n1cnc2c(N(C)c3cccc(Cl)c3)nc(N(CCO)CCO)nc21` it was “inactive”; in that of `O=C(O)c1cc(-c2ccc(Br)s2)nc2ccccc12`, 3.46 µM (active); in that of `CC(=O)C1C(c2ccccc2)c2c(noc2C)CC1(C)O` (stereo not given), “inactive”.
